The campaign covered roughly 390,000 compounds. About 2,600 (0.67%) were called active. For the sample, actives were picked, then their nearest neighbours and some compounds at random. A number with no mark means an inactive call.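 The calls were made as follows: active = mean inhibition of replicates at least 50% and at least half of replicates each reaching 50%; inconclusive = half or more replicates reach 50% but mean below 50%; inactive = the rest.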
target: Transforming acidic coiled-coil-containing protein 3 (Homo sapiens) (UniProt Q9Y6A5); test: inhibitors of ARNT PAS-B binding to TACC3 – biochemical, AlphaScreen, single concentration, primary screen (AID 623870); conditions: AlphaScreen His-ARNT PAS-B/GST-TACC3 binding, luminescence; at 9.99 µM; stronger effect = higher value; TACC3 fragment carries E629A point mutation;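 also: 0% = complete ARNT plus TACC3 wells and 100% = ARNT alone without TACC3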

SMILES | inhibition
Oc1c(C(c2ccccn2)N2CCOCC2)ccc2cccnc12 (configuration not stated) | 70.2% (active)
CC(C)NC(=O)N(C)C[C@H]1OCCCC[C@H](C)Oc2ccc(NC(=O)CCCN(C)C)cc2C(=O)N([C@@H](C)CO)C[C@H]1C | -0.512%
CCCC#Cc1ccc2c(c1)O[C@@H](CN(C)C(=O)CC)[C@@H](C)CN([C@H](C)CO)S2(=O)=O | 5.6%
CCN(CC)c1ccc(/C=N/NC(=O)c2cnccn2)c(O)c1 | 53.5% (active)
Cc1cc(C)nc(N2C(=O)CC(Cc3ccccc3)C2=O)n1 (configuration not stated) | -0.771%
COc1ccccc1NC(=O)N[C@H]1CC[C@@H](CC(=O)N[C@@H](C)c2ccccc2)O[C@H]1CO | -7.69%
COc1ccccc1-c1cn(CC[C@@H]2CC[C@@H](NC(=O)c3ccccc3F)[C@H](CO)O2)nn1 | 1.05%
CN(C[C@@H]1[C@H](c2ccccc2)[C@@H](CO)N1Cc1ccccn1)S(C)(=O)=O | 29.6%
COc1cc(NC(=O)CSc2ccc(-c3cccnc3)nn2)cc(OC)c1 | -3.2%
CC=Cc1ccc2n(c1=O)C[C@H]1[C@H](CO)[C@@H](C(=O)NC3CCCC3)N(Cc3ccncc3)[C@@H]21 (mixture of isomers) | 7.61%
Cc1ccsc1/C=N/n1c(=S)[nH]nc(C)c1=O | 65.9% (active)
COc1ccc(CNC(=O)COc2cccnc2[N+](=O)[O-])cc1 | -14.8%
COc1c(O)ccc2c1CN1CCc3cc4c(cc3C1C2)OCO4 (configuration not stated) | 59.9% (active)
Cc1cccc(NC(=O)C(C)N2C(=O)C3C4CC(C(Br)C4Br)C3C2=O)c1 (configuration not stated) | 5.02%
O=c1cc(CCl)nc2scc(-c3ccccc3)n12 | -9.12%
Cc1ccc(NC(=O)C2CC2c2ccccc2)cc1 (configuration not stated) | -4.03%
C[C@H]1CN([C@@H](C)CO)C(=O)c2cc(C3=CCCCC3)cnc2O[C@H]1CN(C)Cc1ccncc1 | -9.48%
Cc1ccc(NC(=O)CSc2nn3c(=O)c(C)nnc3s2)cc1Cl | 56.2% (active)
C[C@@H]1CN([C@@H](C)CO)C(=O)c2cc(C3=CCCC3)cnc2O[C@@H]1CN(C)C(=O)Cc1ccncc1 | 3.47%

SMILES | inhibition
COc1ccc(CNC(=O)C[C@H]2C[C@@H]3c4cc(NC(=O)NC5CCCC5)ccc4O[C@@H]3[C@H](CO)O2)cc1 | -2.96%
O=C(Nc1cc(F)ccc1F)N1CCCCN2[C@H](C1)[C@H](c1ccc(-c3cccnc3)cc1)[C@@H]2CO | -4.21%
O=C(COc1cccnc1[N+](=O)[O-])Nc1ccc(Cl)cc1F | -2.26%
C[C@@H]1CN([C@@H](C)CO)C(=O)c2cc(NC(=O)Cc3ccccc3)ccc2O[C@@H](C)CCCCO[C@H]1CN(C)C(=O)Cc1ccccc1 | -2.35%
O=C(CN1CCOCC1)N[C@@H]1CC[C@@H](CCn2cc(C3CCCCC3)nn2)O[C@@H]1CO | 0.304%
CSc1cccc(NC(=S)N(C(C)C)C(C)c2ccccn2)c1 (configuration not stated) | 19%
CCCN1[C@H](C(=O)N[C@H](C)c2ccccc2)[C@@H](CO)[C@@H]2Cn3c(ccc(-c4cccc(F)c4)c3=O)[C@@H]21 | 2.44%
CN(c1ccc(C(=O)N2CCc3ccccc3C2)cc1)S(C)(=O)=O | 54% (active)
CCCc1[nH]nc2c1C(c1ccc(Br)s1)C(C#N)=C(N)O2 (configuration not stated) | 3.43%
COc1ccc(S(=O)(=O)N2CCCCN3[C@H](CO)[C@H](c4ccc(C5=CCCCC5)cc4)[C@@H]3C2)cc1 | -0.894%
CCCNC(=O)N(C)C[C@@H]1Oc2ncc(C#CCc3ccccc3)cc2C(=O)N([C@@H](C)CO)C[C@H]1C | -5.08%
COc1cccc(C(CC(=O)NCCN2CCOCC2)NS(=O)(=O)c2ccc(C)cc2)c1OC (configuration not stated) | -9.59%
COc1ccc(S(=O)(=O)N(C)C[C@@H]2OCc3ccccc3-c3ccccc3C(=O)N([C@@H](C)CO)C[C@@H]2C)cc1 | -0.955%
O=C(C[C@@H]1CC[C@H]2[C@@H](COC[C@H](O)CN2C(=O)Nc2ccc(Cl)cc2)O1)NCC1CC1 | -0.418%
Nc1nnnn1/N=C/c1cccc(Br)c1 | 3.65%
O=C(CCNC(=O)c1ccccc1)NN=Cc1ccc(Br)o1 | 0.9%
COC(=O)CCCCCCC(=O)Nc1ccc(C2OC(CSc3nc(-c4ccccc4)c(-c4ccccc4)o3)CC(c3ccc([N+](=O)[O-])cc3)O2)cc1 (configuration not stated) | 1.18%
C[C@@H]1CN([C@H](C)CO)C(=O)c2cc(C#CC3(O)CCCC3)cnc2O[C@H]1CN(C)Cc1ccncc1 | -3.19%
